37 compounds from PubChem BioAssay (NCATS) can be followed below.

The structures appear in SMILES notation. Inconclusive results are not listed. Activity calls are given as the source filed them. Calls come from the whole dose curve; as a rule, active = well fitted inhibition curve with a large enough effect; inconclusive = small, poorly fitted or top-dose-only effect; inactive = flat fitted curve, though single readings scatter.

This assay relates to CRL-7250. Briefly: qHTS assay to identify novel small-molecules to repurpose for Merkel cell carcinoma treatment (AID 1296009). Note: nearly all actives have a fitted effect of over 60% in size. The note with it: MCC and control cell lines, CellTiter-Glo viability, 72 h; at 44.8 µM (top of the series) unless noted. An outline of the steps: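 Luminescence from CellTiter-Glo, read 10 min after addition at room temperature, reported viability following a 72 hr, 37 degree celsius treatment with NPC or MIPE compounds in titration; values normalized to plate controls.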
In general terms: qHTS replaces the single test concentration by a dilution series.
As to `O=C1OC(CN2CCOCC2)CN1/N=C/c1ccc([N+](=O)[O-])o1` (configuration not stated), the compound was called inactive.

Turning to `CC(C(=O)O)c1ccc2c(c1)[nH]c1ccc(Cl)cc12` (configuration not stated), the compound was classed as inactive.

Consider `Cc1cc(O)c2c(O)c3c(O)cccc3cc2c1`, for which the call was inactive.

With `CCC(C(=O)OCCN(CC)CC)c1ccccc1` (configuration not stated), the compound was called inactive.

Turning to `O=C(N[C@H](CO)[C@H](O)c1ccc([N+](=O)[O-])cc1)C(Cl)Cl`, the compound was classed as inactive.

`O=C(CCCl)NCCc1ccccc1`: the compound was classed as inactive.

`Cc1ncc([N+](=O)[O-])n1CC(C)O` (configuration not stated): the call was inactive.

For `CN=C(NC#N)NCCSCc1nc[nH]c1C`, the compound was called inactive.

In the case of `NS(=O)(=O)c1cc(C(=O)NN2C[C@H]3[C@H]4CCC(C4)[C@H]3C2)ccc1Cl`, the result was inactive.

With `CC1(C)Oc2ccc(C#N)cc2[C@@H](N2CCCC2=O)[C@@H]1O`, the outcome was inactive.

As to `O=c1cc(O)c(Cl)c[nH]1`, the compound was called inactive.

In the case of `Cc1cc(CCCOc2c(C)cc(-c3noc(C(F)(F)F)n3)cc2C)on1`, the compound was called inactive.

For the compound `O=S(=O)(O)CCS`, the compound was classed as inactive.

For `O=C(Oc1ccccc1)c1ccccc1O`, the result was inactive.

For the compound `Cc1[nH]cnc1-c1ccc(Cl)cc1`, the compound was classed as inactive.

With `Cc1cccc(C)c1NC(=O)c1cc(S(N)(=O)=O)c(Cl)cc1O`, the call was inactive.

As to `Cc1cccc(C)c1NC(=O)CN1CCCCCC1`, the result was inactive.

Consider `NCCCC[C@H](N[C@@H](CCc1ccccc1)C(=O)O)C(=O)N1CCC[C@H]1C(=O)O`, for which the result was inactive.

For `CCCCCCCCCCCCCCCC(=O)NCCO`, the call was inactive.

Consider `COC(=O)[C@@H]1[C@H]2C[C@H]3c4[nH]c5ccccc5c4CCN3C[C@@H]2CC[C@@H]1O`, for which the result was inactive.

For the compound `Cc1onc(-c2ccccc2)c1-c1ccc(S(N)(=O)=O)cc1`, the result was inactive.

As to `CCC(Cc1c(I)cc(I)c(N)c1I)C(=O)O` (configuration not stated), the compound was classed as inactive.

Regarding `CC(C(=O)O)c1ccc(C(=O)c2ccccc2)s1` (configuration not stated), the compound was called inactive.

Turning to `COc1cc(C(=O)NS(=O)(=O)c2ccccc2C)ccc1Cc1cn(C)c2ccc(NC(=O)OC3CCCC3)cc12`, the call was inactive.

On to `CC(N=C(NC#N)Nc1ccncc1)C(C)(C)C` (configuration not stated), for which the compound was classed as inactive.

`O=c1cc[nH]c(=O)[nH]1`: the result was inactive.

As to `CS(=O)(=O)c1ccc([C@@H](O)[C@@H](CO)NC(=O)C(Cl)Cl)cc1`, the result was inactive.

Regarding `Nc1ncnc2c1ncn2[C@@H]1O[C@H](COP(=O)(O)O)[C@@H](O)[C@H]1O`, the outcome was inactive.

As to `CC(=O)CC/C=C(\C)CC/C=C(\C)CC/C=C(\C)CCC=C(C)C`, the compound was classed as inactive.

For the compound `Cc1c(NC(C)C)c(=O)n(-c2ccccc2)n1C`, the outcome was inactive.

For the compound `C[C@H](NC(CCc1ccccc1)C(=O)O)C(=O)N1CCC[C@H]1C(=O)O` (some centres not stated), the call was inactive.

`NS(=O)(=O)c1cc2c(cc1Cl)NC(C(Cl)Cl)NS2(=O)=O` (configuration not stated): the compound was classed as inactive.

As to `CNNCc1ccc(C(=O)NC(C)C)cc1`, the compound was called inactive.

Consider `CCn1cc(C(=O)O)c(=O)c2cc(F)c(N3CCNC(C)C3)c(F)c21` (configuration not stated), for which the outcome was inactive.

Turning to `COc1ccccc1OCC(O)CO` (configuration not stated), the compound was called inactive.

Turning to `C[C@@H]1C[C@H]2[C@@H]3C[C@H](F)C4=CC(=O)C=C[C@]4(C)[C@@]3(F)[C@@H](O)C[C@]2(C)[C@@]1(O)C(=O)CO`, the outcome was inactive.

On to `OCc1ccc(Cl)cc1Cl`, for which the result was inactive.
